Screening results deposited in PubChem by National Center for Advancing Translational Sciences (NCATS).
Rows were chosen to be rich in hits. Some 2.3% of all compounds tested hit in one or more screens of this group.
Tau fibril FP = inhibitors of human tau fibril formation | 0.39% of 280,000 active | K18 P301L tau heparin fibrillization, Alexa594 FP, 6 h | AID 1468 | Potency, µM (titrated, usually from 57.7 µM), most hits filed as inhibitors | P10636; active = well fitted curve in the direction sought with a large enough effect; inconclusive = small, poorly fitted or top-dose-only effect, or another doubt; inactive = no such curve, though single readings can be large; an effect the other way counts as inactive or inconclusive; also: nearly all actives have a fitted effect of over 55% in size
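Compound effects on tau fibrillization are measured by Alexa 594 fluorescence polarization (ex 555, em 632 nm). K18 P301L tau is used at 15 uM with 0.24 uM labeled tracer, and 20 uM heparin induces aggregation over 6 hr at 37 C.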
Tau fibril ThT = tau fibrillization inhibition (ThT binding). Potency, µM (titrated, usually from 57.4 µM), usual class: inhibitors. P10636. 2.1% of 270,000 active. AID 1460. recombinant tau K18 P301L, heparin-induced fibrillization, ThT fluorescence; active = well fitted curve in the direction sought with a large enough effect; inconclusive = small, poorly fitted or top-dose-only effect, or another doubt; inactive = no such curve, though single readings can be large; an effect the other way counts as inactive or inconclusive; also: nearly all actives have a fitted effect of over 55% in size
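Tau K18 P301L fragment (15 uM unlabeled plus 0.24 uM Alexa 594-labeled) in 100 mM sodium acetate pH 7 with compound, fibrillization induced by 20 uM heparin for 6 hr at 37 C. Thioflavin T (30 uM) added, fluorescence read after 1 hr (ex 450, em 510 nm).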
Tau fluor cs = counter-screen for tau fibril formation inhibitors. tau K18 P301L Alexa594 fluorescence, heparin fibrillization. AID 1463. Potency, µM (titrated, usually from 57.7 µM). 0.93% of 280,000 active; active = well fitted curve in the direction sought with a large enough effect; inconclusive = small, poorly fitted or top-dose-only effect, or another doubt; inactive = no such curve, though single readings can be large; an effect the other way counts as inactive or inconclusive; also: nearly all actives have a fitted effect of over 55% in size
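Human tau K18 P301L (15 uM unlabeled, 0.24 uM Alexa 594-labeled) in 100 mM sodium acetate pH 7 with 20 uM heparin, 6 hr at 37 C. ThT 30 uM added, 1 hr ambient; Alexa 594 FP and total fluorescence read at 555/632 nm.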
Coupling enz = counter-screen for Giardia aldolase inhibitors: coupling enzyme system | coupling enzyme system counterscreen, AmpLite Red fluorescence | activity change, negative = inhibition, % at 58.2 µM, hits read low | 0.67% of 290,000 active | AID 2472; in the data active = activity change below about -30%
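Coupling enzymes only (glyceraldehyde-3-phosphate) + compound, at 57.5 uM final, 10 min RT; add substrate/coupling/AmpLite Red mix, 20 min RT; fluorescence ex 525/em 598 nm. Actives flag coupling-system interference.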
USP1-UAF1 inh = blocks the human USP1/UAF1 deubiquitinase complex; O94782; recombinant USP1/UAF1, Ub-Rhodamine cleavage fluorescence; Potency, µM (doses to about 57.1 µM), most hits filed as inhibitors; 0.23% of 390,000 active; active = well fitted curve in the direction sought with a large enough effect; inconclusive = small, poorly fitted or top-dose-only effect, or another doubt; inactive = no such curve, though single readings can be large; an effect the other way counts as inactive or inconclusive; also: nearly all actives have a fitted effect of over 60% in size
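High-throughput fluorogenic screen: 1nM USP1/UAF1 complex, Ub-Rho substrate 150nM final, 50mM HEPES pH 7.8 with 0.5mM EDTA, 0.1 mg/ml BSA, 1mM TCEP and 0.01% Tween-20.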
CASP1 redox cat = caspase-1 inhibition with catalase present; shares compounds with Coupling enz; caspase-1 Ac-WEHD-AFC fluorescence rate, catalase buffer; Potency, µM (series often up to 57.5 µM), usual class: inhibitors; 30 tested, under 10 active; AID 888
Casp1 confirm = blocks human caspase-1 activity in concentration-response; shares compounds with Coupling enz; purified caspase-1, fluorogenic substrate cleavage; Potency, µM (titrated, usually from 57.5 µM), hits mostly inhibitors; 20% of 60 active
Casp7 confirm = confirmation of allosteric or competitive inhibitors of human caspase-7; shares compounds with Coupling enz; recombinant caspase-7, fluorogenic substrate cleavage; Potency, µM (titrated, usually from 57.5 µM), actives largely listed as inhibitors; 60 tested, under 10 active; active = well fitted inhibition curve with a large enough effect in the main read-out, with a control signal flat, not every such curve was filed as active; inconclusive = small, poorly fitted or top-dose-only effect, or a change in a side signal; inactive = no such curve, though single readings can be large or run the other way
CASP7 redox cys = caspase-7 inhibition with cysteine present. shares compounds with Coupling enz. caspase-7 enzyme with cysteine, fluorogenic substrate, redox counterscreen. Potency, µM (doses to about 57.5 µM), most hits filed as inhibitors. 60 tested, under 10 active. AID 908
Casp7 catalase = caspase-7 inhibition with catalase present; shares compounds with Coupling enz; Caspase-7 Ac-DEVD-AFC fluorescence rate, catalase buffer; Potency, µM (top dose mostly 57.5 µM), actives largely listed as inhibitors; 30 tested, under 10 active; AID 909
Casp1 cysteine = caspase-1 inhibition with cysteine present | shares compounds with Coupling enz | recombinant caspase-1, fluorogenic substrate, cysteine buffer | Potency, µM (top dose mostly 57.5 µM), usual class: inhibitors | 60 tested, under 10 active | AID 929
A number is an active result; n = inactive; u = inconclusive; x = no result shown. Unless noted, calls follow the shape of the dose curve; as a rule, active = well fitted inhibition curve with a large enough effect in the main read-out, with a control signal flat; inconclusive = small, poorly fitted or top-dose-only effect, or a change in a side signal; inactive = no such curve, though single readings can be large or run the other way.

SMILES	Tau fibril FP	Tau fibril ThT	Tau fluor cs	Coupling enz	USP1-UAF1 inh	CASP1 redox cat	Casp1 confirm	Casp7 confirm	CASP7 redox cys	Casp7 catalase	Casp1 cysteine
Cc1ccc(NC(=O)N2CCC(c3nc4c(nnn4Cc4cccc(Cl)c4)c(=O)[nH]3)CC2)cc1	n	n	n	n	n	x	n	u	u	x	n
COc1ccc(Cn2c(=O)[nH]c3cc(C(=O)N4CCN(Cc5ccccc5)CC4)ccc3c2=O)cc1	n	n	n	n	n	n	n	u	u	u	n
Cc1nn2c(=O)cc(COC(=O)c3cccs3)nc2s1	n	n	n	x	u	x	x	x	x	x	x
Cc1cc(O)c(-c2n[nH]c3c2C(c2cccc(O)c2)N(Cc2cccnc2)C3=O)cc1Cl (centres undefined)	n	n	n	n	n	x	n	n	n	x	n
CN1CCN(C(=O)CN(C2CCCCC2)S(=O)(=O)c2ccc(Br)cc2)CC1	x	x	x	n	n	x	x	x	x	x	x
CC(=O)[C@@H]1[C@@H]2C(=O)N(c3ccc(F)c(Cl)c3)C(=O)[C@@H]2C2c3ccccc3C=CN21 (some centres undefined)	n	u	n	n	x	u	n	n	n	n	u
COc1ccc(C2CC(=O)N3CN(c4ccc(C)c(Cl)c4)CSC3=C2C#N)cc1OC (centres undefined)	22µM	14µM	n	-38	n	n	n	n	n	n	n
Cc1ccc(NC(=O)Cn2c(=O)n(Cc3nc(C)no3)c(=O)c3ccccc32)c(Cl)c1	n	n	n	x	n	x	x	x	x	x	x
COc1ccc(S(=O)(=O)N2CCCCCC2)cc1NC(=O)Cc1cccc(C(F)(F)F)c1	x	x	x	x	n	x	x	x	x	x	x
COC(=O)C(CCSC)Nc1ncnc2onc(-c3ccc(F)cc3)c12 (centres undefined)	n	n	n	x	n	x	x	x	x	x	x
CCc1cccc(C)c1NC(=O)COCc1cc(-c2ccc3c(c2)OCO3)on1	n	u	n	x	u	x	x	x	x	x	x
Cc1ccsc1C=Nc1ccc(O)cc1	11µM	3.5µM	u	-50	2.2µM	n	n	n	n	n	n
CCCCCCC(=O)N1CCC(c2nc3c(nnn3Cc3ccccc3Cl)c(=O)[nH]2)CC1	n	n	n	n	n	x	n	4µM	5µM	x	n
COc1ccc(Br)cc1CNc1ccc(O)cc1	25µM	13µM	u	-63	u	n	n	n	n	n	n
Cc1cccc(NCC(=O)N/N=C\c2c[nH]c3ccccc23)c1	u	u	u	n	n	x	x	x	x	x	x
Cc1ccc(N2C(=O)[C@@H]3[C@H](C2=O)C2c4ccccc4C=CN2[C@@H]3C(=O)c2ccco2)cc1 (some centres undefined)	u	25µM	n	-41	16µM	x	25µM	n	n	x	u
COc1cc(N[C@@H](C)CCCN)c2ncccc2c1	x	x	x	-33	x	x	n	n	n	x	n
CC1=C(C(=O)Nc2cc(-c3cccc(F)c3)[nH]n2)C2(CCCCC2)OC1=O	n	n	u	n	n	n	n	n	n	n	n
CC1Cc2cc(S(=O)(=O)CCC(=O)Nc3ccc(Cl)cc3F)ccc2N1C(=O)C1CC1 (centres undefined)	n	n	n	x	n	x	x	x	x	x	x
